# Data published in the supplement of paper PMC10981050.
# Where “and” joins values, the source holds several entries; their conditions need not be identical. Equal values may be shown once. Where a name gives a salt, the structure may show the parent alone.
# Experiments:
# Experiment in all cases: cell viability relative to vehicle control; higher = less cytotoxic
# Conditions in all cases: 10 µM
# K562 = system: K562
# Procedure, shortened: (§1)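 CRISPR-edited SRSF2 P95 mutant and isogenic wild-type clones of four leukaemia lines were screened against Selleck bioactive, kinase and epigenetic probe libraries, with identity-inconsistent compounds removed. Compounds were acoustically dispensed into 384-well plates at a single 10 µM dose, with 2000 cells in 50 µL medium per well. After 48 h, supernatant was removed and CellTiter-Glo luminescence was read. Viability was expressed as percent of the on-plate DMSO vehicle control, analysed in Genedata Screener.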
# MARIMO = system: MARIMO
# Procedure, shortened: as §1
# MOLM14 = system: MOLM14
# Procedure, shortened: as §1
# OCI-AML2 = system: OCI-AML2
# Procedure, shortened: as §1
Compound,cell viability (K562; SRSF2 genotype: SRSF2 P95H/wt),cell viability (K562; SRSF2 genotype: SRSF2 wt/wt),cell viability (MARIMO; SRSF2 genotype: SRSF2 P95H/wt),cell viability (MARIMO; SRSF2 genotype: SRSF2 wt/wt),cell viability (MOLM14; SRSF2 genotype: SRSF2 P95H/wt),cell viability (MOLM14; SRSF2 genotype: SRSF2 wt/wt),cell viability (OCI-AML2; SRSF2 genotype: P95H/wt),cell viability (OCI-AML2; SRSF2 genotype: wt/wt)
CC1(C)S[C@@H]2[C@H](NC(=O)C(C(=O)O)c3ccccc3)C(=O)N2[C@H]1C(=O)O (stereo not given in full) [Carbenicillin disodium],93.2% and 88.7%,97.2%,90.3%,98.8%,98.6%,95.4%,95%,93%
"CN1CCN2c3ncccc3Cc3ccccc3C2C1 (stereo not given) [Mirtazapine (Remeron, Avanza)]",101% and 92.3%,88.7%,93.2%,96.8%,92.3%,97.4%,95.9%,96.5%
C[C@]1(O)C[C@@H](O)[C@]2(O)C=CO[C@@H](O[C@H]3O[C@H](CO)[C@@H](O)[C@H](O)[C@H]3O)[C@@H]21 [Harpagide],105% and 99.4%,101%,106%,98.7%,106%,103%,97.6%,103%
CCn1cc(-c2ccnc3[nH]c(-c4cccc(CN(C)C)c4)cc23)c(-c2ccc(NC(=O)N(C)C)cc2)n1,36.2% and 51.2%,45.9%,30.3%,27%,1.95%,2.96%,1.06%,7.2%
CC(CNC(=O)c1cccnc1)NC(=O)c1cccnc1 (stereo not given) [Nicaraven],100% and 95.4%,107%,106%,108%,101%,104%,101%,98.4%
CC(C[N+](C)(C)C)OC(N)=O (stereo not given) [Bethanechol chloride],97.9% and 102%,102%,111%,112%,108%,109%,109%,98.2%
CS(=O)(=O)n1cc2c(n1)CN([C@H]1CO[C@H](c3cc(F)ccc3F)[C@@H](N)C1)C2 [Omarigliptin (MK-3102)],98.3% and 102%,96.2%,99.2%,99.9%,101%,96.4%,101%,103%
Cc1ccc(S(=O)(=O)c2ccc([N+](=O)[O-])o2)cc1,0.16% and 0.25%,0.18%,0.21%,0.25%,0.19%,0.2%,0.21%,0.26%
S=c1nc[nH]c2nc[nH]c12 [6-Mercaptopurine (6-MP) Monohydrate],70.9% and 60.5%,39.7%,104%,96.8%,87.4%,71.8%,103%,94.1%
c1ccc2[nH]c(-c3cscn3)nc2c1 [Thiabendazole],105% and 101%,106%,98.8%,103%,97.8%,99%,93.6%,105%
"Cc1cc(C(=O)Nc2nc3cccc(Cl)c3n2[C@@H]2CCCCN(C(=O)/C=C/CN(C)C)C2)ccn1 [Nazartinib (EGF816, NVS-816)]",74.5% and 75.6%,69.3%,27.6%,35.6%,53%,48.9%,44.4%,56.7%
COc1ccc(COc2cc3oc(=O)c4cc(C(C)O)ccc4c3cc2OC)cc1 (stereo not given) [Palomid 529],101% and 111%,104%,105%,103%,102%,101%,106%,97.2%
Fc1ccc([C@@H]2CCNC[C@H]2COc2ccc3c(c2)OCO3)cc1 [Paroxetine mesylate],34.1% and 53.1%,49.5%,39%,35.6%,33.4%,38.1%,28.7%,39.2%
OC[C@H]1O[C@H](OC[C@H]2O[C@H](O[C@]3(CO)O[C@H](CO)[C@@H](O)[C@@H]3O)[C@H](O)[C@@H](O)[C@@H]2O)[C@H](O)[C@@H](O)[C@H]1O [Raffinose],97.9% and 96.4%,95.4%,97.2%,103%,103%,98.1%,94.5%,98.6%
O=C1c2ccccc2-c2n[nH]c3cccc1c23,95% and 105%,95.8%,72.3%,72%,45%,33.1%,53.1%,48.7%
Cc1c(F)cc(C(=O)NC2CC2)cc1-c1ccc(C(=O)NCC(C)(C)C)cn1 [Losmapimod],92% and 93.7%,97.8%,95.7%,103%,94.1%,100%,86.7%,95.5%
NC(=O)OCC(COC(N)=O)c1ccccc1 [Felbamate],93% and 95%,94.4%,81.9%,100%,93.4%,89.4%,96.5%,113%
O=C(O)c1cccnc1Nc1cccc(C(F)(F)F)c1 [Niflumic acid],97.2% and 100%,94.6%,94.1%,97.8%,93.8%,98.5%,101%,104%

Compound,cell viability (K562; SRSF2 genotype: SRSF2 P95H/wt),cell viability (K562; SRSF2 genotype: SRSF2 wt/wt),cell viability (MARIMO; SRSF2 genotype: SRSF2 P95H/wt),cell viability (MARIMO; SRSF2 genotype: SRSF2 wt/wt),cell viability (MOLM14; SRSF2 genotype: SRSF2 P95H/wt),cell viability (MOLM14; SRSF2 genotype: SRSF2 wt/wt),cell viability (OCI-AML2; SRSF2 genotype: P95H/wt),cell viability (OCI-AML2; SRSF2 genotype: wt/wt)
COC(=O)[C@]12CCC(C)(C)C[C@H]1[C@H]1C(=O)C=C3[C@@]4(C)C=C(C#N)C(=O)C(C)(C)[C@@H]4CC[C@@]3(C)[C@]1(C)CC2 [Bardoxolone Methyl],2.03% and 0.75%,1.02%,0.23%,0.28%,0.15%,0.13%,0.19%,0.13%
O=C1C[C@@H]2[C@@H](CO)[C@H](O)C[C@@H]2O1 [Corey Lactone Diol],110%,101%,105%,110%,102%,108%,101%,93.3%
"CNC(=O)[C@H](Cc1c[nH]c2ccccc12)NC(=O)[C@@H](CC(=O)NO)CC(C)C [Ilomastat (GM6001, Galardin)]",101% and 105%,95.8%,95.7%,97.5%,88.2%,97.8%,113%,112%
COc1cc2c(Oc3ccc4[nH]c(C)cc4c3F)ccnc2cc1OCC1(N)CC1 [Anlotinib (AL3818) dihydrochloride],19.7% and 32.9%,24.9%,5.61%,5.93%,9.28%,3.53%,17.5%,17.3%
Cc1ccc(NC(=O)c2cccc(C(C)(C)C#N)c2)cc1Nc1ccc2ncn(C)c(=O)c2c1,12.9% and 33%,25.2%,44%,40.9%,44.9%,35.3%,42.7%,41.7%
C[N+]1(C)CCC(=C(c2ccccc2)c2ccccc2)CC1 [Diphemanil Methylsulfate],92.5% and 98%,96.6%,101%,106%,99%,98.6%,99.8%,101%
Nc1ccc(C(=O)Nc2cccc(-c3nc(N4CCOCC4)c4oc5ncccc5c4n3)c2)cn1,75.4% and 89.9%,95.8%,73.7%,79.4%,103%,104%,86.7%,89.1%
C[C@]12CC[C@@H]3c4ccc(O)cc4CC[C@H]3[C@@H]1CCC2=O [Estrone],100% and 92.7%,103%,94.5%,96.6%,101%,99.1%,101%,113%
O=C1CCCC(=O)C1C(=O)c1ccc(C(F)(F)F)cc1[N+](=O)[O-] [Nitisinone],105%,108%,103%,109%,104%,108%,110%,111%
O=C(/C=C\n1cnc(-c2cc(C(F)(F)F)cc(C(F)(F)F)c2)n1)NNc1cnccn1 [Selinexor (KPT-330)],8.08% and 19.9%,13.9%,22.6%,22.3%,2.17%,1.26%,6.48%,11.4%
CC1(C)OC(=O)C=C[C@]2(C)[C@H]3CC[C@@]4(C)[C@H](c5ccoc5)OC(=O)[C@H]5O[C@]54[C@]3(C)C(=O)C[C@@H]12 [Obacunone],103% and 98.1%,95.4%,92.7%,95.5%,97.4%,102%,91.1%,93.6%
CNCCc1ccccn1 [Betahistine],102% and 100%,102%,100%,103%,101%,105%,102%,105%
C[C@@H]1O[C@@H](O[C@@H]2[C@@H](O)[C@H](OCCc3ccc(O)c(O)c3)O[C@H](CO)[C@H]2OC(=O)/C=C/c2ccc(O)c(O)c2)[C@H](O)[C@H](O)[C@H]1O [Verbascoside],86.6% and 86%,87.4%,82.8%,92.3%,81.9%,92.9%,92.7%,92.5%
CCN(CC)CCCC[C@H](NC(=O)[C@H](CC(C)C)NC(=O)[C@H](C)NC(=O)[C@H](Cc1ccccc1)NC(=O)c1ccc(C(C)(C)C)cc1)C(=O)N[C@@H](CO)C(=O)OC,88.1% and 85%,84.6%,86.1%,99%,83.2%,92%,90.4%,113%
O=C(NOCCO)c1ccc2cncn2c1Nc1ccc(I)cc1F,78.1% and 89.5%,80.8%,41.2%,37%,43.5%,27%,39.1%,40.2%
Cc1cccc(Nc2cc(Cl)nc(SCC(=O)O)n2)c1C,95.6% and 95.5%,97.2%,98.9%,99.9%,95.9%,98.5%,90.3%,94.4%
CC(=O)OCC(=O)[C@@]12OC(C)(C)O[C@@H]1C[C@H]1[C@@H]3C[C@H](F)C4=CC(=O)C=C[C@]4(C)[C@@]3(F)[C@@H](O)C[C@@]12C [Fluocinonide (Vanos)],100% and 105%,108%,110%,106%,107%,94.8%,111%,117%
